Measured values as given in PMC8384837, “Expanding the binding specificity for RNA recognition by a PUF domain”.

The sequences below were run against PUM1 PUF domain R5-TRA (Homo sapiens, UniProt Q14671 828-1176, C1007T;Q1011A) (assay: yeast three-hybrid, YBZ-1, SC-Leu-His + 0.5 mM 3-AT, 4 days). Conditions: tags: N-Gal4 AD-HA kept; label: inside an RPR1-promoter hybrid RNA with tandem MS2 sites; ssRNA.
Method in brief: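 The interaction score is the log change in variant frequency from input to selection. Scores were computed in log2 with a pseudocount of 1 for absent variants, using Illumina sequencing of PCR-amplified repeat regions. The input came from four days on SC-Leu and the selection from four days on SC-Leu-His + 0.5 mM 3-AT. The cells were strain YBZ-1 (LexA–MS2 coat fusion, HIS3 reporter) co-expressing Pumilio-1 PUF domain libraries and matching RNA elements from a centromeric plasmid.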

Chain of PUM1 PUF domain R5-TRA (Q14671 828-1176 C1007T/Q1011A): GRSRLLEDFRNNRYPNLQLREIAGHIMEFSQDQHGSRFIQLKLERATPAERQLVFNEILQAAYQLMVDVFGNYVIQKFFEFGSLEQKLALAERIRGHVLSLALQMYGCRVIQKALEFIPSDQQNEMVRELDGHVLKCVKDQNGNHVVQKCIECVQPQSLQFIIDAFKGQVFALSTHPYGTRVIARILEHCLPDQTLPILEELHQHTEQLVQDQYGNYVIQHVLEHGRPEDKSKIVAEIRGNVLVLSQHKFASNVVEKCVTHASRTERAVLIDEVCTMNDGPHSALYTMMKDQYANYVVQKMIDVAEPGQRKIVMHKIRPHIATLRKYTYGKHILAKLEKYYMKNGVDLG

| Sequence | binding signal |
| --- | --- |
| GGCUAGAACUAGUGGAUCCCCCGGCGCCCGGCGGCUCGAGCCCGGGUAAGUGUGAAUAGUCUGCAUGCCGCCGGGCGCCAUGCCUGCAGGUCGACUCUAGAAAACAUG | 1.91 log2 enrichment (interaction score) |
| GGCUAGAACUAGUGGAUCCCCCGGCGCCCGGCGGCUCGAGCCCGGGUAAGUGUUAAUAGUCUGCAUGCCGCCGGGCGCCAUGCCUGCAGGUCGACUCUAGAAAACAUG | 2.4 log2 enrichment (interaction score) |
| GGCUAGAACUAGUGGAUCCCCCGGCGCCCGGCGGCUCGAGCCCGGGUAAGUGUAAAUAGUCUGCAUGCCGCCGGGCGCCAUGCCUGCAGGUCGACUCUAGAAAACAUG | 2.82 log2 enrichment (interaction score) |
